This is a sample that favours compounds with a hit; in the whole collection about 4.1% have one here.
CASP6 VEID inh: human caspase-6 inhibitors, primary screen, biochemical, VEID-R110 fluorescence, single point, set 2. P55212. purified caspase-6, Z-VEID-R110 cleavage fluorescence. inhibition, % at 12.5 µM. 350,000 tested, 0.53% active;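 active = mean inhibition across replicates at least about 35%, with every replicate also reaching that limit, limit read from the data; inconclusive = only one of the two criteria met; inactive = neither criterion met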;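 note: 0% = median of neutral control wells and 100% = no fluorescence left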
Target sequence (P55212 24-179 limits assumed): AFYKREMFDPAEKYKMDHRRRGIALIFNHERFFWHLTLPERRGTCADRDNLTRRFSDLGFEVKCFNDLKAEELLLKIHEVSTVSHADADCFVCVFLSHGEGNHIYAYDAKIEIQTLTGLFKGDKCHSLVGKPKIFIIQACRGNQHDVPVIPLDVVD
Target sequence (P55212 194-293 limits assumed): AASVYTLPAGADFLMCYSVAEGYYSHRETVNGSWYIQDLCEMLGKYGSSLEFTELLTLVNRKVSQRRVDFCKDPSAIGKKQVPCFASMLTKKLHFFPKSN
PglD DTNB: C. jejuni PglD acetyltransferase inhibitors, primary screen, biochemical, DTNB colorimetric, single point; UDP-N-acetylbacillosamine N-acetyltransferase PglD (Campylobacter jejuni); purified PglD enzyme, DTNB colorimetric CoA detection; inhibition, % at 12.5 µM; 360,000 tested, 0.098% active; AID 602405, 2012; in the data active = inhibition above about 16%, passing the limit was not always enough; inconclusive = no clear call, values can overlap the other calls
NSD2 HMT inh: NSD2 histone methyltransferase inhibitors, primary screen, biochemical, AlphaScreen, single concentration, set 2 | Histone-lysine N-methyltransferase NSD2 (Homo sapiens), O96028 | NSD2 peptide methylation, 120 min | inhibition, % at 12.5 µM | 310,000 tested, 0.54% active; in the data active = inhibition above about 50%
ALR inh: inhibitors of human ALR sulfhydryl oxidase, primary screen, biochemical, H2O2 detection, HRP-luminol luminescence, single point; FAD-linked sulfhydryl oxidase ALR (Homo sapiens), P55789; purified ALR, DTT oxidation; inhibition, % (no concentration beside the values); 290,000 tested, 3.8% active;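 active = mean replicate inhibition above about 79%, with every replicate also reaching it, limit read from the data; inconclusive = only one of the two criteria met; inactive = mean below limit and not every replicate reaching it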
Target sequence (P55789 whole entry, looked up): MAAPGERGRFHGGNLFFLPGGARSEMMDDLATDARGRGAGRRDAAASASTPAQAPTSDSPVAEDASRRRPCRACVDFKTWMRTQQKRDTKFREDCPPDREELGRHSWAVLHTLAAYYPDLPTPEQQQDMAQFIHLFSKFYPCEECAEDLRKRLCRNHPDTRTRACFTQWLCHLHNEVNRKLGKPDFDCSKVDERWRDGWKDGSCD
CFTR F508del cor: F508del CFTR correction, initial screen, CFBE line, single point. activity (quench increase), % at 7.58 µM. AID 720511, 2013. 350,000 tested, 0.36% active. CFBE cells, YFP halide quenching; stimulated with forskolin plus potentiator P3; % fluorescence drop versus neutral controls;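 active = mean added fluorescence quench of at least 8% versus neutral control, with both replicates also reaching 8%; inconclusive = only one of the mean or replicate conditions met; inactive = mean below 8% and not both replicates reaching 8%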;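 note: cells transiently co-express mutant CFTR-F508del with the halide-sensitive YFP; corrector assay measuring rescue of mutant channel to the surface after 24 h compound exposure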
Env fusion inh: inhibitors of HIV-1 Env-driven cell-cell fusion, primary screen, HeLa-JRFL effector, CEM21 target cells, luciferase; AID 651610, 2012; 360,000 tested, 1.1% active; inhibition, % at 12.3 µM;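 active = mean replicate inhibition score of at least 50 and every replicate individually at or above 50; inconclusive = only one of the two criteria met; inactive = mean below 50 and not all replicates reaching 50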;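 note: 0% = plate neutral controls and 100% = maraviroc near 300 nM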
Starred values were filed as active, the others as inactive; [ ] = another dose, or the depositor's remark.

How did COc1ccc(OCC(O)CN2CCN(c3ccc(OC)cc3)CC2)cc1 (configuration not stated) do in these assays?
CASP6 VEID inh: 4.8; PglD DTNB: 1.2; NSD2 HMT inh: 4.1; ALR inh: 98.8*; CFTR F508del cor: 1.0; Env fusion inh: -0.4

Results for O=C(NCC[C@@H]1CC[C@@H](NS(=O)(=O)c2ccccc2F)[C@@H](CO)O1)c1ccc(F)cc1 ?
CASP6 VEID inh: 0.1; PglD DTNB: 1.1; CFTR F508del cor: -0.3; Env fusion inh: 60.9*[16.7 µM]

Results for CCCN(C)C[C@@H]1Oc2cc(C#Cc3ccc(F)cc3)ccc2S(=O)(=O)N([C@@H](C)CO)C[C@@H]1C ?
CASP6 VEID inh: 2.1; PglD DTNB: 1.6; CFTR F508del cor: 4.9; Env fusion inh: 14.4[16.7 µM]

What do the screens show for `O=c1cccccc1NCc1ccccc1`?
CASP6 VEID inh: 17.2; PglD DTNB: -0.2; NSD2 HMT inh: 2.9; ALR inh: -6.5; Env fusion inh: -50.0

Results for Cc1cc2c(Nc3ccccc3O)ncnc2s1 ?
CASP6 VEID inh: -0.7; PglD DTNB: -0.9; NSD2 HMT inh: -1.8; CFTR F508del cor: -2.4; Env fusion inh: 16.3

What do the screens show for `Cc1cc(Oc2ccc(N)cn2)cc(C)c1Cl`?
CASP6 VEID inh: 11.6; PglD DTNB: -1.4; ALR inh: 7.8; CFTR F508del cor: -0.7; Env fusion inh: -8.6

How did CC(=O)NN=C1CCC(c2ccccc2)CC1 (configuration not stated) do in these assays?
PglD DTNB: -4.9; NSD2 HMT inh: -0.1; ALR inh: -12.3

Results for CCCNC(=O)[C@H]1[C@H](CO)[C@H]2Cn3c(ccc(-c4ccccc4F)c3=O)[C@@H]1N2CCC ?
CFTR F508del cor: -1.8

What do the screens show for `COc1ccc(OC)c(-c2nnc3n2N=C(c2ccc(OC)c(OC4CCCC4)c2)CS3)c1`?
CASP6 VEID inh: 4.1; PglD DTNB: 5.1; ALR inh: -1.9; CFTR F508del cor: 3.7; Env fusion inh: -53.8

Results for Cc1cc(N2CCOCC2)c2c(N)c(C)cc(C)c2n1 ?
CASP6 VEID inh: 2.3; PglD DTNB: -4.6; NSD2 HMT inh: 2.3; ALR inh: 99.2*; Env fusion inh: -21.6

What do the screens show for `O=C(C[C@@H]1C[C@@H]2c3cc(NC(=O)C4CCOCC4)ccc3O[C@@H]2[C@H](CO)O1)NCCc1ccccc1`?
CASP6 VEID inh: -0.6; PglD DTNB: 0.3; CFTR F508del cor: -1.8; Env fusion inh: 62.9*[16.7 µM]

How did CCCCC(=O)NC(c1ccc(Cl)cc1)c1ccc2cccnc2c1O (configuration not stated) do in these assays?
CASP6 VEID inh: 0.2; PglD DTNB: 1.5; ALR inh: -7.7; CFTR F508del cor: 1.9; Env fusion inh: -26.0

How did CC1(C)SC(=S)N(/N=C/c2ccc(O)cc2)C1N(O)C(=O)Nc1ccc([N+](=O)[O-])cc1 (configuration not stated) do in these assays?
PglD DTNB: 6.2; NSD2 HMT inh: -1.4; ALR inh: 80.6*

Results for COc1ccc(OC)c(NC(=O)CS(=O)(=O)Cc2nc(-c3ccccc3C)oc2C)c1 ?
CASP6 VEID inh: 0.4; PglD DTNB: -2.7; ALR inh: -2.3; CFTR F508del cor: -4.7

Results for COc1cc2c(c(OC)c1OC)-c1ccc(OC)c(=O)cc1C(NC(C)=O)CC2 (configuration not stated) ?
CASP6 VEID inh: -1.8; PglD DTNB: 2.9; NSD2 HMT inh: 0.1; ALR inh: -3.0; CFTR F508del cor: 0.5; Env fusion inh: -111.1

What do the screens show for `O=C(/C=C/c1ccc(O)c(O)c1)O[C@@H]1C[C@](O)(C(=O)O)C[C@@H](O)[C@H]1O`?
PglD DTNB: -2.9; ALR inh: 99.8*; CFTR F508del cor: 2.7; Env fusion inh: -26.4

How did OC(CNC1CCCCC1)COCCOc1ccc(Br)cc1 (configuration not stated) do in these assays?
CASP6 VEID inh: 46.7*; PglD DTNB: 6.5; NSD2 HMT inh: -1.0; ALR inh: -3.8; Env fusion inh: -1.1

How did CCOC(=O)CN1CCc2c(C)nc3c(-c4ccc(OC)c(OC)c4)cnn3c21 do in these assays?
PglD DTNB: 0.0; NSD2 HMT inh: -0.2; ALR inh: 83.5*; Env fusion inh: -37.6

How did Cn1c(SCC(=O)Nc2ccc3[nH]c(=O)[nH]c3c2)nnc1-c1ccc(F)cc1 do in these assays?
CASP6 VEID inh: -0.4; NSD2 HMT inh: -1.5; ALR inh: 99.0*; CFTR F508del cor: 0.4; Env fusion inh: -19.6

How did O=C(C1=C(O)C(=O)N(CC2CCCO2)C1c1ccccc1)c1ccco1 (configuration not stated) do in these assays?
CASP6 VEID inh: -0.2; PglD DTNB: 2.7; NSD2 HMT inh: 2.1; ALR inh: -5.6; CFTR F508del cor: -0.2; Env fusion inh: 2.4

How did Cc1occc1C(=O)N1CCCC(Nc2ccc(C(C)C)cc2)C1 (configuration not stated) do in these assays?
CASP6 VEID inh: 1.1; PglD DTNB: 2.9; NSD2 HMT inh: 5.5; ALR inh: 98.7*; CFTR F508del cor: -0.8; Env fusion inh: 20.7

What do the screens show for `COC1=C(Nc2ccccc2)C(=O)c2ccccc2C1=O`?
NSD2 HMT inh: 75.5*; ALR inh: -8.2

How did CCNC(=O)N(C)C[C@H]1N[C@@](C)(C(=O)OC)[C@H]2C(=O)N(Cc3ccccc3)C(=O)[C@@H]12 do in these assays?
CASP6 VEID inh: 4.9; PglD DTNB: -1.0; CFTR F508del cor: -4.8; Env fusion inh: -12.9

How did CCOC(=O)c1ccc(NC(=O)CCc2nc(-c3ccc(C)cc3)no2)cc1 do in these assays?
PglD DTNB: -271.3; NSD2 HMT inh: -0.4; Env fusion inh: -20.0

What do the screens show for `C[C@@H]1CN([C@H](C)CO)S(=O)(=O)c2ccc(C#Cc3ccncc3)cc2O[C@H]1CN(C)C(=O)C1CCC1`?
CASP6 VEID inh: -0.4; PglD DTNB: -0.8; CFTR F508del cor: -0.2; Env fusion inh: -12.1[16.7 µM]

How did O=C(NCC[C@H]1CC[C@@H](NC(=O)C2CC2)[C@@H](CO)O1)c1cc(Cl)cc(Cl)c1 do in these assays?
CASP6 VEID inh: 1.2; PglD DTNB: 16.3; CFTR F508del cor: -0.4; Env fusion inh: -6.5[16.7 µM]

How did Cc1noc(C)c1S(=O)(=O)Nc1ccc2c(c1)C(=O)N([C@H](C)CO)C[C@H](C)[C@H](CN(C)Cc1ccc(Cl)c(Cl)c1)OCCCC[C@@H](C)O2 do in these assays?
CASP6 VEID inh: 1.9; PglD DTNB: -3.8; CFTR F508del cor: 5.6; Env fusion inh: -38.1[16.7 µM]

Results for Cc1ccc(N2NC(=O)/C(=C/c3ccc(-c4ccc(Cl)c(C(=O)O)c4)o3)C2=O)cc1C ?
CASP6 VEID inh: 3.0; ALR inh: -1.0; CFTR F508del cor: 2.2; Env fusion inh: 21.3

Screens from PubChem BioAssay.
